# In PubChem BioAssay:
# Active and inactive are the calls of the source. Unless noted, no rule for the calls is given here.
# Assays:
# [1] = test system: Wnt5a (protein binding on small-molecule microarray); assay: small molecules binding Wnt5a protein – biophysical, small-molecule microarray, 635/667 nm fluorescence, primary screen (AID 1142); conditions: 635 nm fluorescence, higher = more signal;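 also: fluorescence read at 667 nm with signal to noise per printed feature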
# [2] = ATP-based viability of Huh7 replicon cells – cell-based, CellTiter-Glo luminescence, basal, 48 h, cytotoxicity control for HCV replication inhibitor project, primary screen (AID 1143); conditions: higher = more signal, called active from +8 up or from −8 down;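 also: Huh7 hepatoma cells carrying a hepatitis C replication reporter with no stimulus; test concentration not given here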
# [3] = Pseudomonas biofilm growth suppression – PAO1 strain, BacTiter-Glo luminescence, LB-PBS, primary screen (AID 1144); conditions: P. aeruginosa PAO1 biofilm, 12 h, higher = more signal
# [4] = basal CRE-LacZ reporter activity in PC12 – cell-based, unstimulated, primary screen (AID 1145); conditions: no forskolin, luminescence, 4.5 h, higher = more signal, called active from +8 up or from −8 down
# [5] = forskolin-driven CRE-LacZ activity in PC12 – cell-based, CRE-LacZ reporter, forskolin-stimulated, primary screen (AID 1146); conditions: luminescence, 4.5 h, higher = more signal, called active from +8 up or from −8 down;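 also: PC12 cells with 6xCRE LacZ reporter stimulated by forskolin 10 µM; beta-galactosidase reporter signal reflecting CREB driven transcription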
# [6] = molecular target: Streptavidin (Streptomyces avidinii) (UniProt P22629); assay: compounds binding control protein streptavidin – biophysical, small-molecule microarray, 635/667 nm fluorescence, artefact control for SMM compound annotation, primary screen (AID 1147); conditions: higher = more signal;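 also: signal reflects streptavidin binding to arrayed compounds as a control protein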
# Streptavidin (Streptomyces avidinii), sequence (P22629 whole entry, looked up): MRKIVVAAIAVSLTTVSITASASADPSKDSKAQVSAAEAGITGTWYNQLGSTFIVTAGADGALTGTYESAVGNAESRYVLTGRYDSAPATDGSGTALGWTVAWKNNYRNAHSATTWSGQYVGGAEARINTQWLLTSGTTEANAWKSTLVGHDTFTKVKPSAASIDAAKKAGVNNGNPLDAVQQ
# [7] = probe aInhba binding on compound microarray – biochemical, small-molecule microarray, 635/667 nm fluorescence, primary screen (AID 1148); conditions: higher = more signal;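 also: score merges 667nm spot fluorescence with signal-to-noise for antibody binding to printed compounds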
# Torsin-1A (Homo sapiens) [8] = molecular target: Torsin-1A (Homo sapiens) (UniProt O14656); assay: TOR1A wild-type binding on microarray – cell lysate, small-molecule microarray, lysate, 635/667 nm, primary screen (AID 1149); conditions: COS7 hTOR1A-WT lysate, 635 nm fluorescence, higher = more signal
# Torsin-1A (Homo sapiens), sequence (O14656 whole entry, looked up): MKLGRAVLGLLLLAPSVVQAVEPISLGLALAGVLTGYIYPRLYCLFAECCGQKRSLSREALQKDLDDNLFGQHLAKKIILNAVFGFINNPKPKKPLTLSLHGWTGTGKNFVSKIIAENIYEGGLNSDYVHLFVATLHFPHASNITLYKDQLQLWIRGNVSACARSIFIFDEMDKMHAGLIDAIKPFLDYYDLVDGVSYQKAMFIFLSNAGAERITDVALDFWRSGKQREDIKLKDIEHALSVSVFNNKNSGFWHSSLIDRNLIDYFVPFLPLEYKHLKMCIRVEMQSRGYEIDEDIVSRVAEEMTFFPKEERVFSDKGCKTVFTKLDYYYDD
# Torsin-1A (Homo sapiens) [9] = molecular target: Torsin-1A (Homo sapiens) (UniProt O14656); assay: torsin A mutant lysate binding on microarrays – cell lysate, small-molecule microarray, COS7 lysate, 635/667 nm fluorescence, primary screen (AID 1150); conditions: COS7 hTOR1A mutant lysate, 635 nm fluorescence, higher = more signal;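 also: score pools 667 nm emission and signal to noise measuring lysate protein binding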
# [10] = test system: Sonic hedgehog protein (Shh); assay: Sonic hedgehog microarray binding compounds – biochemical, small-molecule microarray, 635/667 nm fluorescence, primary screen (AID 1151); conditions: 635 nm fluorescence, higher = more signal;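 also: Shh protein binding to compounds spotted on small-molecule microarray slides; score combines spot fluorescence intensity with signal-to-noise across triplicate slides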
# [11] = optical density shifts of acrAB sulA E. coli – strain DRC41, OD650, 48 h, E. coli filamentation inducer project, primary screen (AID 1152); conditions: higher = more signal, called active from +8 up or from −8 down;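 also: E. coli MC1000 strain DRC41 lacking acrAB efflux pump and sulA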
# [12] = probe aLefty1 binding on compound microarray – biochemical, small-molecule microarray, 635/667 nm fluorescence, primary screen (AID 1153); conditions: higher = more signal;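 also: score merges spot fluorescence with signal-to-noise ratio from the scanned slide images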
# [13] = plasmodial surface anion channel blockers, osmotic lysis – cell-based, P. falciparum Indochina, OD700, 1 h, primary screen (AID 1154); conditions: P. falciparum Indochina infected RBC osmotic lysis, higher = more signal, called active from +8 up or from −8 down
# [14] = plasmodial surface anion channel blockers, osmotic lysis – cell-based, P. falciparum Indochina, OD700, 2 h, primary screen (AID 1155);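 also: lysis reports solute entry through the parasite surface anion channel PSAC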; conditions: P. falciparum Indochina infected erythrocytes, higher = more signal, called active from +8 up or from −8 down
# [15] = changes in parasitized red cell lysis, either direction – P. falciparum Indochina, OD700, 3 h, PSAC antagonist project, primary screen (AID 1156); conditions: P. falciparum-infected erythrocytes, osmotic lysis, higher = more signal, called active from +8 up or from −8 down
# [16] = plasmodial surface anion channel blockers, osmotic lysis – cell-based, P. falciparum Indochina, OD700, 18 h, primary screen (AID 1157); conditions: P. falciparum Indochina infected erythrocytes, osmotic lysis OD700, 18 h; higher = more signal, called active from +8 up or from −8 down
# [17] = S6 kinase pathway phospho-S6 level changes – cell-based, A549, cytoblot, luminescence, serum-stimulated, primary screen (AID 1158); conditions: 5 h, higher = more signal;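 also: serum-stimulated A549 lung adenocarcinoma cells; signal is phosphorylated S6 detected by cytoblot immunostaining with HRP secondary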
# [18] = molecular target: NADPH oxidase 2 (Homo sapiens) (UniProt P04839); assay: compounds shifting NOX2 Amplex Red fluorescence – cell-based, HEK293-NOX2, PMA-stimulated, NOX inhibitor project, primary screen (AID 1159); conditions: 45 min, higher = more signal, called active from +8 up or from −8 down; also: test concentration not given here
# NADPH oxidase 2 (Homo sapiens), sequence (P04839 whole entry, looked up): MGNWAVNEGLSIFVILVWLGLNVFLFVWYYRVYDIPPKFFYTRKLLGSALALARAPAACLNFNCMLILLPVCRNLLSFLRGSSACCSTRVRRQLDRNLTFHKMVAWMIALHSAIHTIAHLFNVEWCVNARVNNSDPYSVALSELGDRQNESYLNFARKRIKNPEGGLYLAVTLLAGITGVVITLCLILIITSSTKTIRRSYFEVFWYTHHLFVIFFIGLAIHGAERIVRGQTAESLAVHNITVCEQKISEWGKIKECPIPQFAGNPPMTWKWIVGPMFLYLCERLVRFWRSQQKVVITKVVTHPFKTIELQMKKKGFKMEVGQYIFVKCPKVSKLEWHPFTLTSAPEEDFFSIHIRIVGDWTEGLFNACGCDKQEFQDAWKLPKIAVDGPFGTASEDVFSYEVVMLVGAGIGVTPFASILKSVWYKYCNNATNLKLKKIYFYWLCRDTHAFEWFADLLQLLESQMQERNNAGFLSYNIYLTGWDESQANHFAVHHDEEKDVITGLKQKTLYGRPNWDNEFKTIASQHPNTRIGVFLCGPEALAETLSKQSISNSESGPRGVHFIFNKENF
# [19] = molecular target: NADPH oxidase 4 (Homo sapiens) (UniProt Q9NPH5); assay: compounds shifting NOX4 Amplex Red fluorescence – cell-based, HEK293-NOX4, tetracycline-induced, NOX inhibitor project, primary screen (AID 1160); conditions: HEK293-NOX4, Amplex Red H2O2 fluorescence, 45 min; higher = more signal, called active from +8 up or from −8 down
# NADPH oxidase 4 (Homo sapiens), sequence (Q9NPH5 whole entry, looked up): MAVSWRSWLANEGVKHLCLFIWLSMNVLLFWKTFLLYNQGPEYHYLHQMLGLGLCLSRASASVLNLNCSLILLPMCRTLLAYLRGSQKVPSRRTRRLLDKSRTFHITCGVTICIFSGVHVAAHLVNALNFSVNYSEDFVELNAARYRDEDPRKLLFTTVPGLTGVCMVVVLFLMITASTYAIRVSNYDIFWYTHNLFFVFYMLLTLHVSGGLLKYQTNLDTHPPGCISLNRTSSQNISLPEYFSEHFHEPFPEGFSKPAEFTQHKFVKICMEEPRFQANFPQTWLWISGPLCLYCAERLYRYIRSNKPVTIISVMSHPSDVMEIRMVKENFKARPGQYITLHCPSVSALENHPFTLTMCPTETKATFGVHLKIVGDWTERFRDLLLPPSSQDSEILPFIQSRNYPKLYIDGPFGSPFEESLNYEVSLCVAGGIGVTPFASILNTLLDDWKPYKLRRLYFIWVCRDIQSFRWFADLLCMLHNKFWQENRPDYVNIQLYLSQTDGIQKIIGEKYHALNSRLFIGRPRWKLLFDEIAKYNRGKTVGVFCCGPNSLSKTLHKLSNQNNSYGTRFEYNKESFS
# [20] = molecular target: NADPH oxidase 5 (Homo sapiens) (UniProt Q96PH1); assay: compounds shifting NOX5 Amplex Red fluorescence – cell-based, HEK293-NOX5, NOX inhibitor project, primary screen (AID 1161); conditions: HEK293-NOX5, ionomycin, 45 min, higher = more signal
# NADPH oxidase 5 (Homo sapiens), sequence (Q96PH1 whole entry, looked up): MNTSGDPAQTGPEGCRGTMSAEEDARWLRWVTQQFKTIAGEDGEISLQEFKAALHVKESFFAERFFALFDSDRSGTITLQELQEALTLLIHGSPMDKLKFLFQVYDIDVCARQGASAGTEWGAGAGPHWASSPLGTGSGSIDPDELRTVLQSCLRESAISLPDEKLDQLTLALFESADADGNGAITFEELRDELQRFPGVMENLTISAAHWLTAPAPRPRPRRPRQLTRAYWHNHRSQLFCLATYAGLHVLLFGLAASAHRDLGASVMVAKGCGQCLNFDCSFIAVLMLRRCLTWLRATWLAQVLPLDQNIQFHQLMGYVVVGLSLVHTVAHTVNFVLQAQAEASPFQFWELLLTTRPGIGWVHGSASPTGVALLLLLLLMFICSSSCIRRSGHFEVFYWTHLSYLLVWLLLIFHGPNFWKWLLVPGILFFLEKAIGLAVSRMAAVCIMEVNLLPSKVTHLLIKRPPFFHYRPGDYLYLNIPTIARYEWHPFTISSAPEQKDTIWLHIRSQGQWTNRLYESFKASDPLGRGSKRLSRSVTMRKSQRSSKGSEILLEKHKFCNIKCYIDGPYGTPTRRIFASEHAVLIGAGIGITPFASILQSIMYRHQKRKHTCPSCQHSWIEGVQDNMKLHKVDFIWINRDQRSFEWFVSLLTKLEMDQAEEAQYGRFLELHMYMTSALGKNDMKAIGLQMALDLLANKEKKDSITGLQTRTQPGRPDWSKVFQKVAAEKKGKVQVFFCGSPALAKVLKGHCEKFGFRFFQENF
Structure (SMILES),composite z-score [1],z-score [2],z-score [3],z-score [4],z-score [5],composite z-score [6],composite z-score [7],composite z-score (Torsin-1A (Homo sapiens) [8]),composite z-score (Torsin-1A (Homo sapiens) [9]),composite z-score [10],z-score [11],composite z-score [12],z-score [13],z-score [14],z-score [15],z-score [16],z-score [17],z-score [18],z-score [19],z-score [20]
COc1ccc(C(O)C2C=CC3C(=O)N(C)C(=O)C3N2N2CCCCC2)cc1 (stereo not given),0.345,0.758 (inactive),-0.3 (inactive),0.639 (inactive),0.104 (inactive),1.54,0.158,0.718,0.849,-0.381,-0.625 (inactive),0.381,1.41 (inactive),1.36 (inactive),-0.138 (inactive),1.25 (inactive),-0.734,-0.378 (inactive),-0.744 (inactive),-0.369
Cc1ccc(S[C@]2(C(=O)NCC(F)(F)F)CC(=O)N(Cc3ccccc3)[C@@H]2c2ccc(CO)cc2)cc1,-0.264,-4.85 (inactive),-0.485 (inactive),0.829 (inactive),0.906 (inactive),-1.23,0.0171,-0.2,-0.238,-0.243,-0.009 (inactive),0.0413,1.6 (inactive),-0.821 (inactive),1.56 (inactive),-1.73 (inactive),1.98,-0.599 (inactive),0.488 (inactive),-1.68
C=C[C@H](COC(C)=O)NS(=O)(=O)c1ccc(Br)cc1,-0.0966,0.0651 (inactive),-0.0168 (inactive),0.26 (inactive),0.678 (inactive),1.16,-0.0762,0.119,-0.214,0.382,0.348 (inactive),0.0056,0.174 (inactive),-0.191 (inactive),-0.3 (inactive),0.252 (inactive),0.16,1.96 (inactive),-0.0653 (inactive),0.0573
Cc1ccc(S[C@]2(C(=O)NC(C)C)CC(=O)N(C3Cc4ccccc4C3)[C@@H]2c2ccc(CO)cc2I)cc1,-0.511,-1.83 (inactive),-0.0878 (inactive),0.622 (inactive),1.28 (inactive),-0.959,-0.355,-1.49,-0.009,-0.274,0.135 (inactive),-0.788,8.47 (active),1.39 (inactive),1.67 (inactive),0.13 (inactive),-0.086,1.87 (inactive),-1.89 (inactive),1.23
CN(C)C(=O)[C@@]1(Cc2ccccc2N=[N+]=[N-])COC(c2ccc(OCCCO)cc2)=N1,0.932,-2.68 (inactive),0.618 (inactive),0.942 (inactive),0.646 (inactive),0.726,-0.0171,0.425,0.837,-0.215,1.92 (inactive),-0.781,26.3 (active),6.99 (inactive),3.43 (inactive),1.23 (inactive),0.685,-1.99 (inactive),-0.103 (inactive),-1.82
O=C(O)[C@]1(Cc2ccccc2)N=C(c2ccc(OCCCO)cc2)O[C@@H]1c1ccccc1,-0.159,-1.14 (inactive),0.534 (inactive),-0.445 (inactive),-0.471 (inactive),-0.423,-0.119,-0.639,-0.411,-1.78,0.585 (inactive),0.104,5.03 (inactive),-0.125 (inactive),-1.2 (inactive),0.0743 (inactive),-0.174,0.26 (inactive),0.674 (inactive),0.914
CC(C)OC(=O)CC(=O)CC(O)c1cccc(C#N)c1 (stereo not given),0.167,-2.13 (inactive),-0.461 (inactive),-0.63 (inactive),-0.291 (inactive),1.35,0.0841,0.863,1.97,-0.206,1.27 (inactive),0.273,1.65 (inactive),-0.261 (inactive),-1.36 (inactive),-1.2 (inactive),1.29,0.247 (inactive),0.89 (inactive),-0.0191
COC(=O)C1(Cc2ccccc2)C=C2C(=C(c3ccccc3)C(=O)C2C)CN1 (stereo not given),2,-0.541 (inactive),0.125 (inactive),1.15 (inactive),0.465 (inactive),0.509,0.862,0.0676,0.47,-0.525,-1.38 (inactive),1.23,2.11 (inactive),-0.0273 (inactive),0.423 (inactive),0.298 (inactive),0.208,-0.66 (inactive),-3.74 (inactive),-3.29
